Reference: ChEMBL document CHEMBL4808148, “HDAC6 screening dataset using tau-based substrate in an enzymatic assay yields selective inhibitors and activators” (2021)
Hit rate of the full screen: of about 5,600 compounds, about 390 (7%) showed an effect of 50% or more. The list comes from a sample in which strong results are over-represented; it also holds similar structures and randomly drawn compounds.

Target: T1, Protein deacetylase HDAC6 (Homo sapiens) (UniProt Q9UBN7)
T1 sequence (whole entry): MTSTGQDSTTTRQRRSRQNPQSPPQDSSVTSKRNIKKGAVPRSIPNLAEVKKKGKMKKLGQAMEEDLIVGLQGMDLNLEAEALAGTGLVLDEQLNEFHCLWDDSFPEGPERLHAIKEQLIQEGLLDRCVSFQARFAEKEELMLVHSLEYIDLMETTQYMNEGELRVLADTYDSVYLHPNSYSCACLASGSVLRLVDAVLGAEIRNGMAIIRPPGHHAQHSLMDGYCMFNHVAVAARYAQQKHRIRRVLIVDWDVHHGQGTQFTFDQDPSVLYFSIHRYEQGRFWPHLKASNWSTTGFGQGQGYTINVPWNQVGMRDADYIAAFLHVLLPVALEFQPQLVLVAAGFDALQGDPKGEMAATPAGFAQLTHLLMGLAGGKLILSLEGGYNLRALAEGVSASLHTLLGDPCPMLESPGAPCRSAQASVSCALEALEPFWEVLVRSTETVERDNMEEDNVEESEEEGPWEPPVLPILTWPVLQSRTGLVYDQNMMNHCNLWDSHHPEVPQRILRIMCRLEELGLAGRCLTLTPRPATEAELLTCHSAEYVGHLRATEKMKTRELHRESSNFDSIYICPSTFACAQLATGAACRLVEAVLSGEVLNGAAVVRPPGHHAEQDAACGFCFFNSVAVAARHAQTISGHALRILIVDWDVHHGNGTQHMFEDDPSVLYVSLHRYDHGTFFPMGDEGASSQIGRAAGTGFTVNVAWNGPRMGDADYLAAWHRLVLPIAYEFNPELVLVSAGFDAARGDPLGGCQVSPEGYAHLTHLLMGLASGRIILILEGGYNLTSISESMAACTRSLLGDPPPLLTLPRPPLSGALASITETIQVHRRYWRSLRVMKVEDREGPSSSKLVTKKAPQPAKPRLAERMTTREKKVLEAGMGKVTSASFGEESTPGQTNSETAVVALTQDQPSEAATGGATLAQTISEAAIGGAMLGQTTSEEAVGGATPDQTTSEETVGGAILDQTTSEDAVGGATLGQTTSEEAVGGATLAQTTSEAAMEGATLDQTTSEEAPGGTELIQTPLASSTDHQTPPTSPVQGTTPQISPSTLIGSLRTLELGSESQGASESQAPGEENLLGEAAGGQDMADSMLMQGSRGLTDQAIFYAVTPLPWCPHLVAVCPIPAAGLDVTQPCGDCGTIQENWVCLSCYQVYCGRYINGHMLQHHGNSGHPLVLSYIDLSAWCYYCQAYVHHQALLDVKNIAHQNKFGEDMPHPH
Conditions: at 10 µM

Row | SMILES | inhibition [%]
1 | OCc1ccc(-c2ccc(-c3ccc(CO)s3)o2)s1 | 102
2 | Clc1cccc(Cl)c1CSc1nnc(-c2cnccn2)s1 | 65.2
3 | O=[N+]([O-])c1cc2nc(O)c(O)nc2cc1[N+](=O)[O-] | -5.28
4 | O=C(COc1ccc(C(=O)c2ccccc2)cc1)NC1CCN(Cc2ccccc2)CC1 | -4.58
5 | O=C1OC(OC(=O)c2cccnc2Nc2cccc(C(F)(F)F)c2)c2ccccc21 (centres undefined) | 4.26
6 | Cc1cccc(COc2cccc(/C=C3\C(=O)NN(c4ccccc4)C3=O)c2)c1 | 6.83
7 | COc1ccc(-c2csc(NC(=O)[C@H]3CCCCN3S(=O)(=O)c3ccc(C)cc3)n2)cc1 | 0.15
8 | N=C(N)NCCC(=O)O | 1.27
9 | C=CC(=O)Nc1cccc(Oc2nc(Nc3ccc(N4CCN(C)CC4)cc3)nc3ccsc23)c1 | 14.3
10 | COc1cc2c(cc1OC)C(c1ccc(N)cc1)=NNC(=O)C2 | -3.23
11 | NCCNS(=O)(=O)c1ccc(Cl)c2ccncc12 | 8.69
12 | O[C@H]1[C@H](O)[C@@H](O)[C@H](O)[C@@H](O)[C@H]1O | 22.8
13 | CC(C)[C@@H]1CC[C@@H](C)C[C@H]1O | 2.89
14 | CC(C)c1onc(-c2c(Cl)cccc2Cl)c1COc1ccc(/C=C/c2cccc(C(=O)O)c2)c(Cl)c1 | 3.22
15 | O=C(NCC1(N2CCN(c3ccccc3)CC2)CCOCC1)c1cccnc1Sc1ccccc1 | 8.43
16 | Oc1ccc(C(O)CNCCCCCCNCC(O)c2ccc(O)c(O)c2)cc1O (centres undefined) | -3.51
17 | Cc1ccc(F)c(NC(=O)Nc2ccc(-c3cccc4[nH]nc(N)c34)cc2)c1 | 94.5
18 | O=S(=O)(NC1CCNCC1)c1cc(S(=O)(=O)c2ccccc2)ccc1C(F)(F)F | -7.14
19 | Cc1ccc(-c2cn3c4c(sc3n2)CCCC4)cc1 | 98
20 | OCc1cc([C@@H](O)CNCCCCCCOCCOCc2c(Cl)cccc2Cl)ccc1O | 59.3
21 | COC(=O)c1csc(C(=O)c2c[nH]c3ccccc23)n1 | 47.6
22 | CC(=O)OCC(=O)[C@@]1(O)[C@@H](C)C[C@H]2[C@@H]3CCC4=CC(=O)C=C[C@]4(C)[C@@]3(F)[C@@H](O)C[C@@]21C | 8.96

Row | SMILES | inhibition [%]
23 | NS(=O)(=O)c1cc2c(cc1Cl)NC(CC1CCCC1)NS2(=O)=O (centres undefined) | 9.09
24 | O=c1c2ccccc2nc2n1CCCCC2 | 111
25 | COc1ccc2[nH]c(C(=O)c3ccccc3)cc2c1 | 109
26 | COC1CCN(c2cccc(-c3cc(NC(C)=O)nc(-n4nc(C)cc4C)n3)n2)CC1 | 20.5
27 | c1ccc(Oc2cccnc2)cc1 | 10.2
28 | Cc1nc2n(c(=O)c1CCN1CCC(c3noc4cc(F)ccc34)CC1)CCCC2O (centres undefined) | -9.07
29 | O=C(c1ccc2c(c1)OCO2)N1CCCCC1 | 21.9
30 | C=CC[N+]12CC[C@@]34c5ccccc5N5/C=C6/[C@H]7C[C@H]8[C@@]9(CC[N@@+]8(CC=C)C/C7=C/CO)c7ccccc7N(/C=C(/[C@@H](C[C@@H]31)/C(=C\CO)C2)[C@H]54)[C@@H]69 (some centres undefined) | 31.2
31 | CNCc1ccc(C)c(NC(=O)c2ccc(Nc3nc(-c4ccccc4)c4ccccc4n3)cc2)c1 | -7.66
32 | CC(C(=O)O)c1ccc(N2Cc3ccccc3C2=O)cc1 (centres undefined) | 94.7
33 | Cn1ncc(Cl)c1-c1cc(C(=O)N[C@H](CN)Cc2cccc(F)c2)sc1Cl | -7.69
34 | c1ccc2c(Cc3c[nH]c4ccccc34)c[nH]c2c1 | 71.8
35 | CCCCC[C@H](O)/C=C/[C@@H]1[C@H]2C/C(=C/CCCC(=O)O)O[C@H]2C[C@H]1O | 10.8
36 | CCCCN(CC)c1nc(C)nc2c1c(C)c(C)n2-c1c(C)cc(C)cc1C | 7.01
37 | O=c1[nH]c([C@@H]2CCCN2)nc2c1oc1ccc(Cl)cc12 | -8.21
38 | Cc1ccc(Oc2ccccc2-c2csc(N=C3NCCCN3)n2)c(C)c1 | 38.2
39 | COc1ccccc1OCC(O)CO (centres undefined) | -8.39
40 | O=c1c2c(c1=O)N(CCP(=O)(O)O)CCCN2 | 12.1
41 | CCC(=O)c1ccc(O)cc1 | 7.92
42 | COc1ccc2[nH]c([S@@+]([O-])Cc3ncc(C)c(OC)c3C)nc2c1 | 26.7
43 | COc1cc(Br)c(Nc2nc(-c3c(C)nc4ncccn34)cs2)c(Br)c1 | -6.53
44 | CN(CCCN1c2ccccc2CCc2ccccc21)CC(=O)c1ccc(Cl)cc1 | 35.1
